High-throughput results from PubChem BioAssay.
The list is not random: actives were taken first. Their share in the collection is about 4.9%.
PP1 inh = counter-screen for PP5 inhibitors: inhibitors of human PP1-alpha. purified PP1alpha, OMFP fluorescence. P62136. inhibition, % at 6.7 µM. actives 0.9% (n = 320,000);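 active means inhibition above the mean inhibition of all tested compounds plus 3 SD, computed separately for each screening campaign, cut at about 15% in these data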
Target sequence (P62136 whole entry, looked up): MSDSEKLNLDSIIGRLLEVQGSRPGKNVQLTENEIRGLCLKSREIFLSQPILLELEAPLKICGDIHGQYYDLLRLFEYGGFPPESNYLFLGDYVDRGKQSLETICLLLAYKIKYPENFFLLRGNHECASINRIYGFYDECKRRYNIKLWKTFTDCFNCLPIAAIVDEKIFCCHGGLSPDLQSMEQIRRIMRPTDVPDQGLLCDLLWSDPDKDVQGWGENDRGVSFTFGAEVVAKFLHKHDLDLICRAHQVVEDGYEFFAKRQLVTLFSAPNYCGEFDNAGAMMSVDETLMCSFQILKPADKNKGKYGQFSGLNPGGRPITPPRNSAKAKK
CSC inhib = blocks cancer stem cells; actives 1.1% (n = 300,000); inhibition, % at 7.5 µM; cancer stem cell-like cells viability, luminescence; in the data active means inhibition above about 75%; inconclusive means no clear call, values can overlap the other calls; tested in HMLE shEcad cells
PP5 primary = blocks human protein phosphatase 5 activity; P53041; purified PP5c, OMFP substrate fluorescence; inhibition, % at 6.7 µM; actives 0.18% (n = 320,000); AID 1987;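 active means inhibition above the campaign's mean inhibition across all tested compounds plus 3 SD, cut at about 9.5% in these data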;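 further: 0% = DMSO only and 100% = 100 µM cantharidin control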
Beta apoptosis = beta cell apoptosis inhibition; INS-1E cytokine-induced death, ATP luminescence, 48 h; percent of positive-control rescue, neutral wells zero; protection from apoptosis, % (no concentration beside the values); actives 0.8% (n = 300,000); AID 435005;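 active means Every replicate reaches about 75%, or at least half do and their mean reaches it too, limit read from the data; inconclusive means At least half of replicates reach the limit but their mean does not; inactive means Under half of replicates reach the limit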;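 further: 0% = cytokine-treated negative control wells and 100% = positive control rescue; higher means more ATP so stronger rescue from cytokine killing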
Mdm2 MdmX PPI = disrupts the human Mdm2-MdmX interaction; SaOS-2 split-luciferase Mdm2/MdmX complementation, luminescence; O15151+Q00987; inhibition, % at 8 µM; actives 3% (n = 330,000);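 active means inhibition of at least 50% at 8 µM in the primary screen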
Calb FLC = affects C. albicans growth with fluconazole; C. albicans CaCi-2 (fluconazole-resistant clinical isolate) + fluconazole, Alamar Blue growth, 48 h; growth inhibition, % (concentration not given with the values); actives 0.57% (n = 300,000); AID 1979;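 active means growth inhibition above about 58% in most replicates, limit read from the data, passing the limit was not always enough; inconclusive means exactly half the replicates above a set limit; inactive means most replicates below a set limit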;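 further: all wells also contain fluconazole at 8 µg/ml as a sub-toxic cotreatment; 0% = median of DMSO wells and 100% = median of geldanamycin control wells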
PP1 confirm = confirmation of human PP1 phosphatase inhibitors; shares compounds with PP1 inh; AID 2358; actives 52% (n = 1,900); inhibition, % at 6.7 µM; purified PP1alpha, OMFP substrate fluorescence;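 active means mean PP1 inhibition above a set limit taken from the earlier primary screen, cut at about 15% in these data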
PP5 counter = inhibits human PP5 phosphatase in PP1 counter-screen. AID 2360. purified PP5c, OMFP fluorescence. inhibition, % at 6.7 µM. shares compounds with PP1 inh. actives 4% (n = 1,900);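 active means mean PP5 inhibition over triplicate wells above about 9.5% taken from the earlier PP1 screen, limit read from the data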
Numbers without * were called inactive.

For Clc1ccc(C2=C3CCCCn4c(-c5ccccc5)c[n+](c43)C2)cc1 the results were PP1 inh 18*, CSC inhib 15, PP5 primary 0, Beta apoptosis -2, Mdm2 MdmX PPI 38, Calb FLC inconclusive, PP1 confirm -12 and PP5 counter -1.
Screening Cc1cc(C(=O)COc2cccnc2[N+](=O)[O-])c(C)n1Cc1cccs1 returned PP1 inh 18*, CSC inhib 16, PP5 primary 9.9*, Beta apoptosis 3, Mdm2 MdmX PPI -9, Calb FLC -4, PP1 confirm 2 and PP5 counter 1.
Screening CN1CCCN(C(c2ccccc2)c2ccc(Cl)cc2)CC1 (stereo not drawn) returned PP1 inh 1, PP5 primary 2 and Mdm2 MdmX PPI 39.
N#CC(C#N)=C1C=CC=CN1/C(=C\c1ccco1)C(=O)c1ccc(Cl)cc1 was read as PP1 inh 4, CSC inhib -63, PP5 primary 7 and Beta apoptosis 52.
O=C1NN(c2ccc(Cl)c(Cl)c2)C(=O)/C1=C/c1cccc(OC(=O)c2cccs2)c1 was read as PP1 inh 27*, CSC inhib 45, PP5 primary 2, Beta apoptosis -6, Mdm2 MdmX PPI 14, Calb FLC 3, PP1 confirm 23* and PP5 counter 0.
`COc1ccc(NC(=O)CN(C)C(=O)CNC(=O)c2ccc3ccccc3c2)cc1` gave Mdm2 MdmX PPI -52.
For NC(=O)c1ccc(C(=O)N/N=C(/Cc2ccccc2)c2ccccc2)cc1 the results were CSC inhib -8, Beta apoptosis -7, Mdm2 MdmX PPI 31 and Calb FLC -18.
Screening Cc1cccc(NC(=O)Cn2c(O)c(N=NC(=O)c3ccccc3O)c3ccccc32)c1 returned PP1 inh 35*, CSC inhib 7, PP5 primary 3, Beta apoptosis 0, Mdm2 MdmX PPI 6, Calb FLC 0, PP1 confirm 27* and PP5 counter -1.
Screening O=C(Nc1ccc2oc(-c3cccc4ccccc34)nc2c1)c1ncn[nH]1 returned PP1 inh 26*, CSC inhib 44, PP5 primary -1, Beta apoptosis 6, Mdm2 MdmX PPI -61, Calb FLC -5, PP1 confirm 4 and PP5 counter -2.
CCc1cc2c(=O)c(-c3nc(C)cs3)coc2cc1O was read as PP1 inh 20*, CSC inhib 8, PP5 primary 0, Beta apoptosis 0, Mdm2 MdmX PPI -9, Calb FLC 0, PP1 confirm 12 and PP5 counter -4.
O=C(Nc1nnc(-c2ccc(Cl)cc2)o1)Nc1ccccc1Cl was read as PP1 inh -6, CSC inhib 11, PP5 primary 2, Beta apoptosis -7, Mdm2 MdmX PPI 17 and Calb FLC 6.
For CCCCCCN(C(=O)CCCCCN1C(=O)NC(c2ccc(-c3ccccc3)cc2)C(C(=O)OCc2ccccc2)=C1C)C(C)C(=O)NCCCC (stereo not drawn) the results were PP1 inh 25*, CSC inhib 3, PP5 primary 3, Beta apoptosis 8, Mdm2 MdmX PPI 19, Calb FLC 1, PP1 confirm 23* and PP5 counter 4.
For O=C(Nc1ccc(S(=O)(=O)Nc2nccs2)cc1)c1ccc(N2C(=O)c3ccccc3C2=O)cc1 the results were PP1 inh 28*, CSC inhib 6, PP5 primary -2, Beta apoptosis -3, Mdm2 MdmX PPI 1, Calb FLC 4, PP1 confirm 15 and PP5 counter -1.
Clc1ccc(C2=Nn3c(nnc3-c3cc(-c4ccccc4)n[nH]3)SC2)cc1 was read as PP1 inh 23*, CSC inhib 8, PP5 primary 2, Beta apoptosis 15, Mdm2 MdmX PPI 37, Calb FLC 26, PP1 confirm 16* and PP5 counter -1.
